± gives the standard deviation of the averaged measurements. Over roughly 25,000 sequences, “ln(normalized median fluorescence intensity)” has its median near 10; the highest 2% begin near 12. Many of the other results were omitted from the sample, so the highest values are more common in it than they were.
System: PfAP2-G AP2 domain (GST-tagged)
Test: gcPBM binding intensity (ln(normalized median fluorescence intensity)); higher = stronger DNA binding
Summary of the method: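 The binding buffer was 1× PBS containing 1% milk, 0.2 mg/ml BSA, 0.5% salmon testes DNA and 0.03% Triton X-100. In it, GST-tagged P. falciparum DNA-binding domains expressed in E. coli were applied for 1 h to an Agilent 4 × 180k array of primer-extended double-stranded 36-bp intergenic genomic probes plus negative controls. Binding intensity, read with Alexa488 anti-GST antibody and a 488 nm scan, is the highest Masliner-normalised natural-log median intensity across replicate spots of either probe orientation.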

Sequence | gcPBM binding intensity (ln)
AACACCAAACAAAGGTGTACATATAGGAAAAAATCT [XGTACX_site1006] | 11.3 ± 0.81
AAGATTAAACATTGCACACAGAAATATATTTTCTAT [CACACA_site2374] | 9.91 ± 0.099
TATATATATATTTATACACACATTAGTGTATACATG [CACACA_site2950] | 10.3 ± 0.22
GTTTATGTATTATTATGTACGTATCATAATATATAT [XGTACX_site2385] | 11.5 ± 0.82
ATATATATTTATATATGTACATATTTTTGTGTATTT [XGTACX_site1183] | 11.3 ± 0.79
GTGTAGGCAAAAAGTTGTACGCCTAAAATCTATATA [XGTACX_site8912] | 11.7 ± 1.1
TATATCTGTAAATGCACACATATGTGGATATACTTA [CACACA_site5013] | 10.1
TCTTTAATGATGTGTACACAAGAAAACATTGTTAAG [CACACA_site5299] | 11.7 ± 0.89
ATGCTTTTTTATAAAAGTACATAAAGTTTTTACACT [XGTACX_site7307] | 11.3 ± 0.81
TATTTAAATTAATATTGTACATATATTTATAATATA [XGTACX_site6109] | 11.1 ± 0.71
TTTCTTTTTGTTCGTGTACACACATGAAATTTATAA [CACACA_site8466] | 11.6 ± 0.86
ATAAAAGATATTTTTACACACTTTTGATGAGATCGT [CACACA_site3053] | 10.08 ± 0.057
TTTTTATAAGCATAAAGTACAAATATTTTTTAGTTG [XGTACX_site4140] | 11 ± 0.59
AATAAATTATTATGTACACACATAATAGTATATATA [CACACA_site1820] | 11.4 ± 0.85
ACTTTCAAGGATGTACGTACATATGTATTTTATAAC [XGTACX_site6714] | 11.7 ± 0.91
TTAGTTATTATAATTTGTACACAAATGGTAAAGTAT [XGTACX_site2343] | 11.2 ± 0.71
TATATGTGGGTTTTTTTTATGTGTTTTTCTTTTTTT [CACACA_negctrl_site936] | 10.2 ± 0.18
AAAAAAAAAAAAAGTACACACTTTTGCGTACATGTA [CACACA_site7449] | 12 ± 0.98
TTACATACATACAAGTGTACGCATATATTAATATTA [XGTACX_site4006] | 11.8 ± 1
CTTAGGTGTTCATAGAGTACAAATAAAAAAATAAGA [XGTACX_site2294] | 11.3 ± 0.95
TATATATATATATGTTGTACAAAAATGTAAAATATA [XGTACX_site7761] | 11.1 ± 0.57
AAAAGAAAAAAAAGTACACACATGTATATTAAGCGT [CACACA_site5402] | 11.5 ± 0.83
ATTAAAATAATACGTACACACATGTATAATACATAT [CACACA_site1005] | 11.5 ± 0.91

Sequence | gcPBM binding intensity (ln)
TATTATGTCTAAAATAACATATTAATATATTATTTC [CACACA_negctrl_site285] | 9.77 ± 0.11
CTTAAAATGATAATATGTACACATAAATAATATATA [XGTACX_site8330] | 11.5 ± 0.76
TATAATATATTTTAATGTACGTACATCCCGATTAAT [XGTACX_site7651] | 11.7 ± 0.86
ATATCGAAAATTTGGTGTACATTTTTATTTGTTCAA [XGTACX_site3094] | 11.5 ± 0.93
ATTATATTAAAATACACACCCAAATATTAAAAAGAT [CACACA_site5613] | 10.4 ± 0.19
TACATTTATAATAATACACACATAAATTTACATTTT [CACACA_site3463] | 10.1 ± 0.16
TACCTACACTTTTGGAGTACAATTAAAAAAAAAAAA [XGTACX_site1403] | 11.5 ± 1.1
ACTTTGCGTTAAAAGAGTACATAATATTTTTTTTTT [XGTACX_site7533] | 11.2 ± 0.73
GACTTTTCATTTATAGTGCAAGTTTTTTTTTTTTTT [GTGCAC_site9698] | 10.1 ± 0.23
TAAAAATGGGAGGGGTGTACTACACAATAAAATTAT [XGTACX_site5641] | 11.6 ± 0.95
ATACATATATAATTATGTACGTATATTTTATATAAC [XGTACX_site4292] | 11.6 ± 0.91
CAAAAATAATTTAGGTGTACAAATTTGACAAAAAAA [XGTACX_site188] | 11.7 ± 0.59
CCTTTCTATTGAAAATGTACATATATATTATTATAT [XGTACX_site5527] | 11.1 ± 0.71
TAAAGAAAAAAATGTTGTACTTTATGAAACATATTT [XGTACX_site412] | 11.2 ± 0.79
GGTGCACCCATATACACACACAAATACAATGATAAA [CACACA_site1132] | 10.6 ± 0.76
TTTTTCATTTAGCTTTTACACACTATATATTATTGA [CACACA_site7888] | 9.905 ± 0.064
AAAAAAAAATCATATTGTACGTAAAAAAAAAAAAAA [XGTACX_site476] | 11.4 ± 1
AAAATTCATCCAACAAGTACATAAATATAATATTAT [XGTACX_site4596] | 11.3 ± 0.79
TCATATTCCAAGTGTACACATAAATCCCTAATAACA [CACACA_site5167] | 11.7 ± 0.94
ATTTATATATTTATACGTACTTATATATTGTTACAT [XGTACX_site6254] | 11.2 ± 0.73
TATATATAATATAGTGCATGTAAAAAATAAACCATG [TGCATGCA_site932] | 10.2 ± 0.16
ATTTTAAATATTTGTGGTACCCCTTTTTTGTAACAA [XGTACX_site5590] | 11.8 ± 1.1
TAATTTATAAATATAATATTTATGTATATGATGTTT [CACACA_negctrl_site464] | 9.795 ± 0.078

Sequence | gcPBM binding intensity (ln)
TATATTTATTATAACACACACATATATATATTATAT [CACACA_site1061] | 9.905 ± 0.064
CATGTGCATATTAAATGTACATATATACATATATAC [XGTACX_site857] | 10.9 ± 0.58
AAATAAATAAATAGACGTACAAAAATATTATACATT [XGTACX_site6776] | 11.2 ± 0.8
TATGTTCCGAAGGTTGTACACACATAGAAATATACA [CACACA_site9285] | 11.6 ± 0.8
ATATATATATATAGTAGTACTCTCTCTGTATATATA [XGTACX_site3754] | 11.3 ± 0.75
TTATAAAATTACTTGGTGCATTAGAATATTTCAATA | 10.1 ± 0.3
ATTAACACATTTAAGTGTACATATATAAATATATAT [XGTACX_site7098] | 11.4 ± 0.83
AATAATTTTTAAATATAAACATTTTTTTTTTTTTTT [GTGCAC_negctrl_site532] | 9.72 ± 0.057
TCAAATGTGTAATCTTGTACACATTAAAAGAAAAAA [XGTACX_site8822] | 11.2 ± 0.83
ATTATATTTTTAAGTACACACATATAAATAAATATA [CACACA_site7682] | 11.4 ± 1
TCACACCTTTTTGGTTGTACTTAAATTTCTTTTTTT [XGTACX_site6438] | 11.2 ± 0.75
ATATATATATATAATGCACACATTATGAATTATGTA [CACACA_site3384] | 9.9 ± 0.42
AAATAAAGAAATATATGTACATATATATATATATAT [XGTACX_site5131] | 11.3 ± 0.43
TATAAATAAATGTGTACACACATTAAAATCAAACGT [CACACA_site2340] | 11.7 ± 0.96
ATTTTTATTAAAATATGTACGTATTTTACTCATACA [XGTACX_site5330] | 11.6 ± 0.8
ACAATATGCAAAAAGTGTACACATTCATTTATATAA [XGTACX_site1061] | 11.7 ± 0.86
TATATAATATATTAATGTACGTTATATGTATTCCTT [XGTACX_site6140] | 11.2 ± 0.81
AAAAAACACCCATACACACACACACCGATATATATA [CACACA_site5808] | 10.1 ± 0.18
GTATATATATATAAAAGTACATGTTATGAAAAAAAA [XGTACX_site5410] | 11.3 ± 0.81
GAAAAAAAAAAAAGGGGTACATTTATTTTATCAATA [XGTACX_site8331] | 11.5 ± 1
TTATAATTGTAAGGTAGTACATATAAATCAAATAAT [XGTACX_site7190] | 11.5 ± 0.94
ATACAATAAAGGTGTACACATATATGATGCAAGATG [CACACA_site5897] | 11.7 ± 0.93
ATATATTTATTTTGTGCACACAACGCAAACCTTTTA [CACACA_site3508] | 10.5 ± 0.27

Sequence | gcPBM binding intensity (ln)
TTTATTTTATTTTCATGTACAAAAGGGGAATAATAA [XGTACX_site2704] | 10.9 ± 0.71
AATGTTTATTTTGTTTGTACATAAAATGAATAAAAT [XGTACX_site1456] | 11.1 ± 0.77
TCTTCACCACGTGGAAGTACATAAAAAGATACACAA [XGTACX_site4747] | 11.4 ± 0.93
AAAGAATTTGCATATACACACAAAAAAATATATACA [CACACA_site386] | 10.03 ± 0.035
TAAGGTTAAATAATATGTACATATTATTATATATAT [XGTACX_site6953] | 11.3 ± 0.72
TTATATATATGACTTTGTACATATACATATTTTTTA [XGTACX_site4669] | 10.7 ± 0.54
CCAACATTTTTTAGAAGTACATTTTTATATTTATTA [XGTACX_site5179] | 11.3 ± 0.83
ATTTTGATAACCGTACGTACATATATATATATATAT [XGTACX_site6605] | 11.8 ± 0.85
ATAAATAAATTTATACGTACACATAATATATATATA [XGTACX_site4634] | 11.6 ± 0.89
AAAAAAAAAAAAAGTACACACTTTTGCGTACAAGTA [CACACA_site5672] | 11.9 ± 0.83
TTTATTTATTACTAAAGTACTAAATCATATTATTAT [XGTACX_site2574] | 10.6 ± 0.54
ATATGACGTAGTGGTGTACACACATGGTACCTTTAT [CACACA_site8436] | 11.9 ± 1.1
TAAACAGTATGCAACGCATGCGTTGTTATATATAAA [TGCATGCA_site232] | 9.88 ± 0.042
ACTATTTTCTTCAAAACATGCACCACATAAACATAA [TGCATGCA_site200] | 10.6 ± 0.51
TTTTCTCAATTTTGGTGTACTTTTTTCTTAACACAT [XGTACX_site8918] | 11.7 ± 1
TATATATATATAAGAAGTACAGAAAATTAGAAAAAA [XGTACX_site8773] | 11.7 ± 1.1
AAAGAAGGGGGGGGAAAAAAAAATAAAAGAGGAAAA [XGTACX_negctrl_site92] | 11 ± 0.77
AACGTGTATTTATATTGTACACATTCATACATCAAA [XGTACX_site3644] | 11.4 ± 0.95
ATATGCCTAATAAAATGTACGTTTGTTTTATTTATT [XGTACX_site3833] | 11 ± 0.49
TTCCCTTTTGTAAAATGTACATATATATTTAAACAA [XGTACX_site3263] | 11.2 ± 0.54

— the supplement of paper PMC11417369
